An excerpt weighted towards active compounds, which were near 28% of everything screened.
Mac1 fbg enh = enhancers of human CD11b/CD18 binding to fibrinogen; K562 CD11b/CD18 adhesion to fibrinogen, ATPlite luminescence; activation, % at 10 µM; actives 0.07% (n = 93,000);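 active = 10 µM primary screen giving 50% or more activity, confirmed by 40% or more on retest at that dose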
CYP2C19 activ = activators of human cytochrome P450 2C19; P33261; recombinant CYP2C19, luciferin-H EGE luminescence; active compounds read high; 0 = fully inhibited enzyme, 1 = untreated enzyme; activation factor at 5 µM; 96,000 tested, under 10 active; AID 1025;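 active = activation factor of at least 2 at 5 µM in the primary screen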;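 also: 0 = wells with 2.5 mM tranylcypromine and 1 = vehicle-only wells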
CYP2C19 inh = human CYP2C19 inhibition | AID 778 | CYP2C19 Supersomes, luciferin-H EGE luminescence, 30 min | actives 21% (n = 96,000) | inhibition, % at 5 µM | P33261;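 active = CYP2C19 inhibition above a set limit at 5 µM in the primary screen, cut at about 50% in these data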;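 also: plate controls were negative control wells for no effect and 2.5 mM tranylcypromine positive control for full effect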
CYP2C9 activ = CYP2C9 (human) activation; P11712; activation factor at 5 µM; recombinant CYP2C9, luciferin-H conversion, luminescence; active compounds read high; factor 1 = untreated enzyme, 0 = blocked; actives 1.4% (n = 96,000);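 active = activation factor of 2 or more for CYP2C9 at a 5 µM dose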;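 also: 0 = sulfaphenazole-blocked wells and 1 = vehicle-only wells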
Target sequence (P11712 whole entry, looked up): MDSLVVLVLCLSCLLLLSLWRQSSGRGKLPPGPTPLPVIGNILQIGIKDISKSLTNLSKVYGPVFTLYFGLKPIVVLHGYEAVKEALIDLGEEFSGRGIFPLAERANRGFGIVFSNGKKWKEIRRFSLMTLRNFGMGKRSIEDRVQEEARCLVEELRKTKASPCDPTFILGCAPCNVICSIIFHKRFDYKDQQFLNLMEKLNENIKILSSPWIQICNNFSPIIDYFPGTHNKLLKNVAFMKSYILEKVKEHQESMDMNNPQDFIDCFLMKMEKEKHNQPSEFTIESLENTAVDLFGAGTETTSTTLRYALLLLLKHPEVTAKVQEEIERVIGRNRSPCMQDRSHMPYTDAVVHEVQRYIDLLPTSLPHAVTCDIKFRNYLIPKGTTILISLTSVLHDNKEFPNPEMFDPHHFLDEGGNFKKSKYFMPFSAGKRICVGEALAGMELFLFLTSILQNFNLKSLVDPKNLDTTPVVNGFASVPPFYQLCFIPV
CYP2C9 inhib = inhibitors of human CYP2C9; actives 20% (n = 96,000); CYP2C9 Supersomes, luciferin-H conversion, luminescence; P11712; AID 777; inhibition, % at 5 µM;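 active = blocking of liver enzyme CYP2C9 beyond about 50% at 5 µM, limit read from the data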
Mac1 fbg inh = blocks human CD11b/CD18 adhesion to fibrinogen; P05107+P11215; K562 CD11b/CD18 adhesion to fibrinogen, ATPlite luminescence; Mn2+ added to activate the integrin; inhibition, % at 10 µM; actives 0.54% (n = 93,000); AID 1497;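 active = primary inhibition of 50% or more at 10 µM, then 40% or more on retest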
Numbers without * were called inactive; · = no result given.

SMILES | Mac1 fbg enh | CYP2C19 activ | CYP2C19 inh | CYP2C9 activ | CYP2C9 inhib | Mac1 fbg inh
Cc1csc(SCC(=O)Nc2sc3c(c2C#N)CCC3)n1 | -3.5 | 0.9 | 9.2 | 0.3 | 69.3* | -4.1
COc1ccc(-c2nc(CSCC(=O)NC3CCCc4ccccc43)c(C)o2)cc1OC (centres undefined) | -1.6 | 0.4 | 60.6* | 0.3 | 66.1* | 2.2
Cc1c(C(=O)Nc2nc3ccccc3[nH]2)cccc1[N+](=O)[O-] | 1.2 | · | · | · | · | 2.5
O=c1ccc(Cc2ccccn2)n[nH]1 | -3.1 | 1.2 | -17.6 | 1.1 | -12.3 | 9.4
Cc1c(C(=O)N2CCCC2)sc(NC(=O)c2cccc(Cl)c2)c1C#N | -3.1 | 1.1 | -11.6 | 0.7 | 30.8 | 17.0
O=C(CSc1nnc(-c2cccnc2)n1Cc1ccco1)N1CCc2ccccc21 | -1.8 | 0.4 | 55.7* | 0.6 | 36.1 | -2.3
Cc1cccc(N2CCN(C(c3cccs3)c3nnnn3C(C)(C)C)CC2)c1C (centres undefined) | 0.7 | 0.6 | 44.8 | 0.5 | 53.6* | 2.7
COC(=O)c1ccc(CSc2nnnn2-c2ccc(C)cc2C)o1 | -0.5 | 0.1 | 89.6* | 0.1 | 86.1* | 10.3
CC(C)C1(C)C(=O)N=C2c3ccccc3C(=O)N21 (centres undefined) | -0.6 | 0.7 | 33.1 | 1 | 2.5 | -13.1
O=C1CC(c2ccccc2)n2nc(N3C(=O)c4ccccc4C3=O)nc2N1 (centres undefined) | 0.0 | 1.1 | -5.5 | 1 | 1.5 | 0.1
CSC1=C(C#N)C(CC(C)C)C2=C(CCCC2=O)N1 (centres undefined) | -2.0 | 0.7 | 34.6 | 0.8 | 21.9 | -2.6
O=C(O)CC(c1ccc(Cl)cc1)N1C(=O)CCC1=O (centres undefined) | -1.7 | 1 | -3.8 | 0.9 | 9.3 | -9.2
CCOC(=O)C(C#N)C(Cc1ccccc1)c1ccco1 (centres undefined) | 7.9 | 0.1 | 91.8* | 0.3 | 69.8* | -17.1
Cc1c(NC(=O)c2ccc3c(c2)OCO3)c(=O)n(-c2ccccc2)n1C | 1.9 | 1 | -4.3 | 1.1 | -7.2 | 4.5
COc1ccc(C(=O)NC(C)c2nnc(SCC(=O)Nc3nc4ccccc4s3)n2C)cc1 (centres undefined) | -2.0 | 0.3 | 65.4* | 0.3 | 72.1* | -7.0
Cc1ccc(CNS(=O)(=O)c2ccc(C(C)(C)C)cc2)n1C | -2.2 | 0.3 | 73.2* | 1.9 | -89.6 | ·
O=C(Cc1n[nH]c(=O)c2ccccc12)OCC(=O)c1ccc2c(c1)OCCO2 | -4.0 | 1 | 3.1 | 0.3 | 65.5* | 0.8
Cn1c(C(=O)N2CCN(C(=O)c3ccco3)CC2)cc2c(=O)n3ccccc3nc21 | 0.8 | 0.6 | 39.9 | 0.9 | 6.4 | -29.0
CN(c1ccccc1)S(=O)(=O)c1cccc(NC(=O)Cn2cnc3ccccc3c2=O)c1 | -0.3 | 0.4 | 62.4* | 0.1 | 94.0* | -34.0
O=C(NCCCN1CCCC1=O)c1cc(=O)c2ccccc2o1 | -4.7 | 1 | 4.6 | 1 | -0.8 | -10.9
O=C(COc1cc(Cl)c(Cl)cc1Cl)NCCN1CCOCC1 | -0.7 | 0.4 | 64.6* | 0.9 | 5.7 | 8.3
O=C(c1ccc(CNc2c(NC3CCCCC3)c(=O)c2=O)cc1)N1CCc2ccccc21 | 55.2 | 0.9 | 5.2 | 0.8 | 19.2 | -8.4
CCC(C)(C)n1nnnc1C(c1cccc(C#N)c1)N1CCN(c2cc(C)ccc2C)CC1 (centres undefined) | -2.4 | 0.5 | 51.9* | 0.3 | 70.2* | 8.4
Cc1ccc(CSc2nnc(-c3ccc(NS(=O)(=O)c4ccccc4)cc3)o2)cc1 | -6.0 | · | · | · | · | 72.3
COCCn1c(SCC(=O)N2CCc3ccccc3C2)nc2ccccc2c1=O | -1.7 | · | · | · | · | 7.9
Cc1ccc(-n2c(SCC(=O)N3CCOCC3)nnc2-c2cccnc2)cc1 | 4.8 | 0.8 | 15.2 | 0.9 | 8.8 | -1.2
Cc1nn(S(=O)(=O)c2ccccc2)c(C)c1Sc1ccc([N+](=O)[O-])cc1 | -6.5 | 0.4 | 62.3* | 0.6 | 35.8 | 82.9
Cc1cc(C)cc(N2C(=O)C3C4C=CC(C4)C3C2=O)c1 (centres undefined) | 0.5 | 0.4 | 62.7* | 1.1 | -6.5 | 4.7
COc1ccc(NC(=O)c2cc(C3CC3)on2)c(OC)c1 | 0.9 | 1 | -3.1 | 2.9* | -188.9 | -30.3
